# Laboratory results as given in PubChem BioAssay.
# For some assays here: Results with a measured potency or affinity are listed apart. The list shows a part of the results. Active and inactive are the calls of the source.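 How the source made its calls, unless noted: active means dose curve with midpoint inside tested range, moderate steepness, plateau gap beyond fit error, low compound glow and bead-link interference; inactive means the rest.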
# Assays:
# [1] = target: Cell division control protein 42 homolog (Homo sapiens) (UniProt P60953); experiment: wildtype Cdc42 GTP-binding inhibitors, dose response, biochemical, multiplex bead flow cytometry, Bodipy-FL-GTP (AID 1334;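 active means fitted half-maximal concentration within the tested range, moderate curve steepness, significant signal drop, and little compound fluorescence or bead-linkage interference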); settings: bead-based flow cytometry, Bodipy-FL-GTP binding to GST-Cdc42; at 100 µM (top of the series) unless noted
# Chain of Cell division control protein 42 homolog (Homo sapiens) (P60953 whole entry, looked up): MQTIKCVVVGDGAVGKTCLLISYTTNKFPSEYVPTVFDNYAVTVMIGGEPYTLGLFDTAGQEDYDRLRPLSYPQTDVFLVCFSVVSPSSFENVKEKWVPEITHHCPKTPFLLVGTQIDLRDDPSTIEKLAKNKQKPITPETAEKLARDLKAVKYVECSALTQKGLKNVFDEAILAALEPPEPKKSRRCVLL
# [2] = target: GTPase HRas (Homo sapiens) (UniProt P01112); experiment: inhibitors of GTP binding to wildtype Ras, dose response, biochemical, multiplex bead flow cytometry (AID 1335;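 active means fitted half-maximal concentration within 10 nM to 100 µM, steepness 0.5 to 2, significant signal drop, low assay interference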); settings: bead-based flow cytometry, Bodipy-GTP binding to GST-Ras; at 100 µM (top of the series) unless noted
# Chain of GTPase HRas (Homo sapiens) (P01112 whole entry, looked up): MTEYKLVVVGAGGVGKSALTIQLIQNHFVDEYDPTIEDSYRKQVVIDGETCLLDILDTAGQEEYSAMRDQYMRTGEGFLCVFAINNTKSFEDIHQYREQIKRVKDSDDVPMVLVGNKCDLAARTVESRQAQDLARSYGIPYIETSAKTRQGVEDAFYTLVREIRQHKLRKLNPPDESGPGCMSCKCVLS
# [3] = tested on: Ras-related protein Rab-7a (dog), GTP binding; experiment: Rab7 GTP binding inhibitors, potency, dose response, biochemical, wildtype, multiplex bead flow cytometry (AID 1336; call rule not given here)
# [4] = target: GTPase HRas (Homo sapiens) (UniProt P01112); experiment: activated Ras mutant GTP binding inhibitors, dose response, biochemical, multiplex bead flow cytometry (AID 1341;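 active means dose-response curve with midpoint inside the tested range, moderate steepness, significant amplitude and little compound fluorescence or bead-attachment interference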;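 further: GST-tagged constitutively activated Ras mutant immobilized on beads and multiplexed with other GTPases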)
# [5] = target: Ras-related C3 botulinum toxin substrate 1 (Homo sapiens) (UniProt P63000); experiment: wildtype Rac1 GTP binding inhibitors, dose response, biochemical, multiplex bead flow cytometry (AID 1340); settings: GST-Rac1 beads, Bodipy-FL-GTP binding; at 100 µM (top of the series) unless noted
# [6] = target: Regulator of G-protein signaling 16 (Homo sapiens) (UniProt O15492); experiment: modulators of RGS–Galpha-o binding, primary screen, biochemical, multiplexed beads, flow cytometry, RGS4/7/8/16/19 (AID 1504; call rule not given here;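 further: fluorescently labeled Galpha-o bound to GDP with aluminium fluoride binding biotinylated RGS beads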); settings: multiplexed bead flow cytometry, measured here: RGS16 interaction, at 10 µM
# [7] = target: Regulator of G-protein signaling 19 (Homo sapiens) (UniProt P49795); experiment: as above; settings: multiplexed bead flow cytometry, measured here: RGS19 interaction, at 10 µM
# [8] = target: Regulator of G-protein signaling 4 (Homo sapiens) + Guanine nucleotide-binding protein G(o) subunit alpha (Homo sapiens) (UniProt P49798+P09471); experiment: as above; settings: multiplexed bead flow cytometry, at 10 µM
# Chain of Regulator of G-protein signaling 4 (Homo sapiens) + Guanine nucleotide-binding protein G(o) subunit alpha (Homo sapiens) (P09471 whole entry, looked up): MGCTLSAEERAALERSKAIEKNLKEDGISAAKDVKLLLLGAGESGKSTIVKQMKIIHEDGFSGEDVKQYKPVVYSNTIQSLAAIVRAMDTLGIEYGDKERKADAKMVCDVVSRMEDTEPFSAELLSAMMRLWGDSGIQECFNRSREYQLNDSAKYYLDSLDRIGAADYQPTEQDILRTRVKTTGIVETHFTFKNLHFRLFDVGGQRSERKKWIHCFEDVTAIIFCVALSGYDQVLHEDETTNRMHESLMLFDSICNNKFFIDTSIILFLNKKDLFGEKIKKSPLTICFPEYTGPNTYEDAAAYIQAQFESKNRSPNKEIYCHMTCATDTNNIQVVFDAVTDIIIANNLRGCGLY
# Chain of Regulator of G-protein signaling 4 (Homo sapiens) + Guanine nucleotide-binding protein G(o) subunit alpha (Homo sapiens) (P49798 whole entry, looked up): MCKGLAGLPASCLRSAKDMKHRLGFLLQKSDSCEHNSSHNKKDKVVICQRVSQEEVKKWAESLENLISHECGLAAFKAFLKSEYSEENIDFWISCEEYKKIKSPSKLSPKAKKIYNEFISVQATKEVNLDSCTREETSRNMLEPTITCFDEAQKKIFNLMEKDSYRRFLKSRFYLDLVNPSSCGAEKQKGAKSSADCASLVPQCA
# [9] = target: Regulator of G-protein signaling 7 (Homo sapiens) (UniProt P49802); experiment: as above; settings: multiplexed bead flow cytometry, measured here: RGS7 interaction, at 10 µM
# [10] = target: Regulator of G-protein signaling 8 (Homo sapiens) (UniProt P57771); experiment: as above; settings: multiplexed bead flow cytometry, measured here: RGS8 interaction, at 10 µM
# [11] = disruption of biotin probe capture by avidin, counter-screen for RGS protein interaction modulators, biochemical, flow cytometry, bead-based (AID 1783;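 active means inhibition above 50%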;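 further: median green fluorescence of gated singlet beads compared with DMSO control wells; 0% = DMSO wells and 100% = complete loss of bead fluorescence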); settings: streptavidin beads, fluorescein-biotin binding; at 10 µM, stronger effect = higher value
# [12] = target: Guanine nucleotide-binding protein G(o) subunit alpha (Homo sapiens) (UniProt P09471); experiment: RGS8-Galphao binding modulators, confirmation, biochemical, multiplexed bead flow cytometry, single concentration (AID 1836; in the data active means binding response below about 72% or above about 130%; inactive means in between;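 further: Galphao activated as GDP AlF4 complex before binding bead RGS8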); settings: bead-based flow cytometry RGS8-Galphao binding, fluorescence; at 10 µM; actives lie on both sides
# Chain of Guanine nucleotide-binding protein G(o) subunit alpha (Homo sapiens) (P09471 whole entry, looked up): as the sequence (P09471 whole entry, looked up) above
# [13] = target: Guanine nucleotide-binding protein G(o) subunit alpha (Homo sapiens) (UniProt P09471); experiment: RGS7-Galphao binding modulators, confirmation, biochemical, multiplexed bead flow cytometry, single concentration (AID 1837; in the data active means response below about 75% or above about 130%; inactive means in between;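 further: fluorescent Galphao activated with GDP and aluminum fluoride binding bead-coupled RGS7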); settings: bead-based flow cytometry RGS7-Galphao binding; at 10 µM; actives lie on both sides
# [14] = target: Regulator of G-protein signaling 16 (Homo sapiens) + Guanine nucleotide-binding protein G(o) subunit alpha (Homo sapiens) (UniProt O15492+P09471); experiment: modulators of RGS16-Galphao protein binding, confirmation, biochemical, single concentration, multiplexed bead flow cytometry (AID 1838; in the data active means response below about 74% or above about 130%; inactive means in between;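 further: Galphao activated as the GDP aluminium fluoride complex binding bead-coupled RGS16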); settings: bead-based flow cytometry, at 10 µM, actives lie on both sides
# Chain of Regulator of G-protein signaling 16 (Homo sapiens) + Guanine nucleotide-binding protein G(o) subunit alpha (Homo sapiens) (O15492 whole entry, looked up): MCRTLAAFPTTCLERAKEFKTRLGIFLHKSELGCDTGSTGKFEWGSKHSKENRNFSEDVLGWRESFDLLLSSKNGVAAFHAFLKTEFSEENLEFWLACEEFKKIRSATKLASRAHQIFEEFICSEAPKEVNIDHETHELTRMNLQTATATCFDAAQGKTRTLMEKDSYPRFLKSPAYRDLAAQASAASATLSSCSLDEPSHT
# Chain of Regulator of G-protein signaling 16 (Homo sapiens) + Guanine nucleotide-binding protein G(o) subunit alpha (Homo sapiens) (P09471 whole entry, looked up): as the sequence (P09471 whole entry, looked up) above
# [15] = target: Guanine nucleotide-binding protein G(o) subunit alpha (Homo sapiens) (UniProt P09471); experiment: modulators of RGS4-Galphao protein binding, confirmation, biochemical, single concentration, multiplexed bead flow cytometry (AID 1840; in the data active means binding response below about 74% or above about 130%; inactive means in between); settings: at 10 µM, actives lie on both sides
# [16] = target: Guanine nucleotide-binding protein G(o) subunit alpha (Homo sapiens) + Regulator of G-protein signaling 19 (Homo sapiens) (UniProt P09471+P49795); experiment: regulators of RGS19-Galphao binding, confirmation, biochemical, single point, multiplexed bead flow cytometry (AID 1841; in the data active means response below about 50% or above about 160%; inactive means in between;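 further: 100% = no compound control and 0% = blank background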); settings: bead-based flow cytometry RGS19-Galphao binding; at 10 µM; actives lie on both sides
# Chain of Guanine nucleotide-binding protein G(o) subunit alpha (Homo sapiens) + Regulator of G-protein signaling 19 (Homo sapiens) (P09471 whole entry, looked up): as above
# Chain of Guanine nucleotide-binding protein G(o) subunit alpha (Homo sapiens) + Regulator of G-protein signaling 19 (Homo sapiens) (P49795 whole entry, looked up): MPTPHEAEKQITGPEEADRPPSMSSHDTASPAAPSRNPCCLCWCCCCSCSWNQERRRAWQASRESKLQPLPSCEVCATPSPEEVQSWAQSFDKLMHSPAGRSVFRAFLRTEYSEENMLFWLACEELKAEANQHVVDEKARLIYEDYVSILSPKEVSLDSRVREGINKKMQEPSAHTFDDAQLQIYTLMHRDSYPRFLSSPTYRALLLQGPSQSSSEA
smiles,measurement,setting,value
Cc1cc(C(=O)Cn2nc(C(=O)O)c3ccccc3c2=O)c(C)n1-c1ccc(OC(F)F)cc1,"fluorescence, percent of control (lower = inhibition)",[1],28.1%
same,"GTP binding, percent of control",[2],75.5%
same,outcome,[3],inactive
same,outcome,[4],inactive
Cc1ccccc1N(CC(=O)N/N=C/c1ccccc1Cl)C(=O)c1ccccc1,"GTP binding signal, raw median fluorescence (lower = inhibition) (MCF (arbitrary fluorescence units))",[5],212
CCOc1ccccc1-c1c2cc(O)c(=O)cc-2oc2cc(O)c(O)cc12,"GTP binding signal, raw median fluorescence (lower = inhibition) (MCF (arbitrary fluorescence units))",[5],184
COc1ccc(-c2cc(C#N)nc(N3CCNCC3)n2)cc1,"GTP binding, percent of control",[2],153%
same,outcome,[3],inactive
same,"GTP binding signal, raw median fluorescence (lower = inhibition) (MCF (arbitrary fluorescence units))",[5],182
same,outcome,[4],inactive
COc1ccc(OC)c(-c2c3cc(O)c(=O)cc-3oc3cc(O)c(O)cc23)c1,"GTP binding signal, raw median fluorescence (lower = inhibition) (MCF (arbitrary fluorescence units))",[5],137
Cc1ccc(-n2c(-c3cnccn3)n[nH]c2=S)c(Br)c1,"fluorescence, percent of control (lower = inhibition)",[1],23.2%
same,"GTP binding, percent of control",[2],60.1%
same,outcome,[3],inactive
same,"GTP binding signal, raw median fluorescence (lower = inhibition) (MCF (arbitrary fluorescence units))",[5],190
same,outcome,[4],inactive
O=C(/C=C/c1ccco1)Nc1ccc(-c2nc3ccccc3[nH]2)cc1,"GTP binding signal, raw median fluorescence (lower = inhibition) (MCF (arbitrary fluorescence units))",[5],273
CCCN1C(=O)/C(=C/C=C2\N(CC)c3ccccc3C2(C)C)SC1=S,"GTP binding, percent of control",[2],127%
same,outcome,[3],inactive
same,"GTP binding signal, raw median fluorescence (lower = inhibition) (MCF (arbitrary fluorescence units))",[5],176
same,outcome,[4],inactive
N#C/C(=C/c1ccc(N2CCCCC2)o1)C(=O)Nc1ccc2ccccc2c1,"GTP binding signal, raw median fluorescence (lower = inhibition) (MCF (arbitrary fluorescence units))",[5],469
CCOC(=O)CSc1nc2c(c(=O)n(Cc3ccccc3Cl)c(=O)n2C)n1C,RGS16–Galpha-o binding response,[6],-55.5%
same,RGS19–Galpha-o binding response,[7],98.5%
same,RGS4–Galpha-o binding response,[8],74.3% (active)
same,RGS7–Galpha-o binding response,[9],88.1%
same,RGS8–Galpha-o binding response,[10],78.5%
same,inhibition,[11],0.8% (inactive)
same,binding response (% of control),[12],95.8% (inactive)
same,response (percent of control binding),[13],99.8% (inactive)
same,response (% of control binding),[14],99.1% (inactive)
same,binding response (% of control),[15],94.7% (inactive)
same,response (percent of control binding),[16],87.7% (inactive)
O=[N+]([O-])C(=c1ccc2c(c1)N1C3=C(CCCC3)CC3CCCCC31N=2)[N+](=O)[O-] (stereo not drawn),RGS16–Galpha-o binding response,[6],20.9%
same,RGS19–Galpha-o binding response,[7],357%
same,RGS4–Galpha-o binding response,[8],80.6% (active)
same,RGS7–Galpha-o binding response,[9],-195%
same,RGS8–Galpha-o binding response,[10],43.8%
